# This is part of a sample that, as a whole, favours compounds with a hit. Of some 83,000 tested, about 20% had one in any assay.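 Negative percent growth values reflect cell death: -40 means 40% of the cells present at the start died, and -100 means all died.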 Unmarked numbers belong to inactive results. Calls of active or inactive are those of the source. The calls were made as follows: active = growth percent below 10; inactive = the rest.
# How the values were obtained:
# Assay in all cases: NCI-60 one-dose screen, 48 h (100 = growth as untreated, 0 = no growth, -100 = all killed)
# Details in all cases: 10 µM unless noted
# [1] = test system: NCI-H23 lung
# [2] = test system: NCI-H226 lung
# [3] = test system: NCI-H322M lung
# [4] = test system: HOP-62 NSCLC
# [5] = test system: NCI-H460 lung
# [6] = test system: NCI-H522 lung
# [7] = test system: A549/ATCC NSCLC
# [8] = test system: 786-0 renal
# [9] = test system: DU-145 prostate
# [10] = test system: MALME-3M melanoma
# [11] = test system: MDA-MB-231 breast
# [12] = test system: RXF 393 renal
# [13] = test system: SF-268 CNS
# [14] = test system: SF-295 CNS
# [15] = test system: SF-539 CNS
# [16] = test system: UACC-257 melanoma
# [17] = test system: M14 melanoma
# [18] = test system: HCT-15 colon
# [19] = test system: K-562 leukemia
# [20] = test system: COLO 205 colon
SMILES,growth [1],growth [2] [%],growth [3],growth [4] [%],growth [5],growth [6],growth [7] [%],growth [8],growth [9],growth [10],growth [11] [%],growth [12],growth [13],growth [14],growth [15],growth [16],growth [17],growth [18],growth [19],growth [20] [%]
Cc1c(C(N)=O)sc2c1C(=O)N(Cc1ccccc1)C1=NN=C(c3ccc(Cl)cc3)CN12,58.9%,73.9,38.1%,66.3,28%,67.1%,46,43%,46.1%,58.9%,37.3,51.3%,38.6%,29.1%,53.2%,59.8%,41.5%,22.6%,,
CCn1c2ccccc2c2ccc(C(C)=O)cc21,101%,91.8,126%,103,108%,96.6%,103,102%,93.5%,113%,114,105%,90.8%,116%,96.5%,108%,105%,107%,,
O=C1Cc2cc(CCN3CCN(CCOCCO)CC3)c(Cl)cc2N1Cc1ccc(-c2ccccc2-c2nn[nH]n2)cc1,85.8%,81.8,108%,91.6,90%,79.4%,87.1,86.8%,117%,91.8%,92.1,113%,117%,93.5%,,81.4%,92.6%,86.6%,,
NNC(=O)C1CC2c3ccccc3C1c1ccccc12 (stereo unspecified),101%,101,116%,112,115%,87%,113,105%,115%,123%,102,116%,98.7%,105%,99%,118%,111%,111%,,
COc1cc(C2NC(c3ccc(Cl)cc3)C(C)C(=NC(=O)c3cnccn3)C2C)cc(OC)c1OC (stereo unspecified),90.7%,102,113%,117,103%,85.4%,98.8,91.6%,115%,79.8%,104,93.8%,97.2%,106%,89.8%,120%,96.9%,81%,,
Oc1ccc(Cc2ccc(O)c(C3CC(c4ccc(Cl)cc4)=NN3)c2)cc1C1CC(c2ccc(Cl)cc2)=NN1 (stereo unspecified),17.4%,53.6,7.95% (active),31.6,4.56% (active),-6.56% (active),14.7,18.2%,32.6%,29.7%,12.7,66.5%,29.8%,-26.9% (active),40.7%,23.7%,24.5%,17.2%,,
COc1ccc(-c2cn(-c3ccccc3)c(-c3ccccc3)n2)cc1OC,75.7%,62.4,88.4%,102,70.5%,75.4%,85.8,83.7%,-22.9% (active),111%,73.8,102%,47.9%,94.7%,79.6%,105%,87%,17.1%,14.8%,
COc1cc2c(c(OC)c1OC)-c1ccc(NN(C(=O)c3ccccc3)C(=O)c3ccccc3)c(=O)cc1[C@@H](NC(C)=O)CC2 (tested in a mixture with another compound),26.9%,73.3,17.8%,46,17.9%,-8.35% (active),56.6,31.4%,3.42% (active),39.4%,51.2,38.5%,48.9%,-30.7% (active),15.4%,58.4%,4.01% (active),48.8%,,
COc1cc(/C=C/c2nnc(-c3cc(-c4ccccc4)n[nH]3)o2)cc(OC)c1OC,92.6%,100,106%,102,107%,85.4%,97.5,118%,108%,98.3%,111,111%,,105%,92.6%,105%,127%,102%,98.2%,
CC(C)[C@]12O[C@H]1[C@@H]1O[C@]13[C@]1(O[C@H]1C[C@H]1C4=C(CC[C@@]13C)C(=O)OC4)[C@@H]2OC(=O)CN(C)C,-19.4% (active),10.6,-7.07% (active),19.2,0.675% (active),-41.8% (active),18.4,12.9%,3.28% (active),-45.2% (active),27.8,-61.9% (active),-10.2% (active),-27.6% (active),-23% (active),-2.52% (active),-74.2% (active),9.18% (active),,
Cn1c(N)c(N=O)c(=O)[nH]c1=O,104%,106,112%,103,107%,91.8%,97.9,101%,112%,104%,112,114%,110%,114%,105%,107%,97.9%,112%,93.3%,
C=C(C)[C@H]1CC/C(C)=C/CC[C@]2(C)O[C@H]2CC/C(C=O)=C\C1O (stereo partly specified),112%,106,111%,105,104%,113%,108,115%,106%,,92.4,111%,106%,,106%,154%,,118%,124%,
O=C(/C=C/c1cc2ccccc2[nH]c1=O)c1ccc(O)cc1,56.9%,98.7,51.8%,42.5,1.97% (active),-44.1% (active),,62.6%,-44.1% (active),83.7%,59.5,0.37% (active),20.4%,54%,23.3%,92.6%,76%,35.2%,5.94% (active),105
COc1cc2cn3c4ccc(O)cc4nc(N)c3c2cc1OC,0.98% (active),25.7,28.7%,11.9,1.19% (active),-39.4% (active),18.4,6.11% (active),,31.2%,61.6,9.93% (active),20.8%,9.44% (active),-18.3% (active),6.97% (active),-9.75% (active),31.4%,,
Cc1cc2cn3c4cccnc4[nH]c(=O)c3c2cc1C,55.7%,90.3,91.8%,46.8,4.12% (active),-75% (active),10.2,-14.5% (active),,80.1%,40.5,70.6%,73.4%,34.4%,76.7%,85.8%,,-37.7% (active),,
Cn1cc(-c2nc(-c3c[nH]c4ncc(F)cc34)cs2)c2cccnc21,92.1%,98.8,107%,108,96.3%,140%,107,94.4%,,101%,68.8,98.3%,116%,107%,113%,119%,86.6%,97.1%,,
CC[N+](C)(CC)CCCC(C)Nc1ccnc2cc(Cl)ccc12 (stereo unspecified),102%,96.3,96.5%,113,102%,108%,107,,97.7%,104%,114,125%,91.4%,108%,105%,107%,109%,110%,,107
COc1ccc(C(=O)C(C)Br)cc1OC (stereo unspecified),90.7%,96.1,99%,106,103%,-10.4% (active),,95.5%,107%,97.2%,90,102%,90.9%,102%,92.9%,80.1%,97.5%,46.4%,59.2%,23.3
